H9c2 protect = modulators protecting cardiomyocytes from myocardial damage; protection from H2O2 cell death, % at 20 µM; H9c2 cardiomyocytes, H2O2 injury protection, ATPLite, 2 h; hit rate 0.63% among 360,000; AID 588492;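 active = compounds giving at least 50% protection of heart cells from peroxide-induced death in the single-dose screen, raw or plate-pattern-corrected value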;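 note: 0% = DMSO wells with peroxide and 100% = DMSO wells without peroxide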
COUP-TFII inh = NR2F2 (human) inhibition, primary screen; AID 686940; inhibition, % at 8.6 µM; hit rate 0.7% among 370,000; HEK293T NGFI-A luciferase reporter, luminescence; P24468;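 active = inhibition above a per-plate cutoff, mean inhibition of test wells between control levels plus 3 SD, cut at about 38% in these data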;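 note: cells cotransfected with COUP-TFII expression vector driving the NGFI-A reporter; 0% = median of COUP-TF2 test wells and 100% = reporter-only cells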
Target sequence (P24468 whole entry, looked up): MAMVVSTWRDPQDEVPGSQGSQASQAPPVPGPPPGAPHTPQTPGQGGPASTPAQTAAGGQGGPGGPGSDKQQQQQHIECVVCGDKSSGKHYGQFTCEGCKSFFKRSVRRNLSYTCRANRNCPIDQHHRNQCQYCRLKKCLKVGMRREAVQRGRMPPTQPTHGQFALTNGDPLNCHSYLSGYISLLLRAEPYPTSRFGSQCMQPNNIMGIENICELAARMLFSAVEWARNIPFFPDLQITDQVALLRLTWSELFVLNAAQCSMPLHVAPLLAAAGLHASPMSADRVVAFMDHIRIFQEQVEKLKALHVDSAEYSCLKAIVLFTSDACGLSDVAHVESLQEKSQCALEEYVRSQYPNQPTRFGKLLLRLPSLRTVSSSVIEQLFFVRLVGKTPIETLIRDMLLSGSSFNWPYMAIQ
697 NFkB inh = inhibitors of the PMA/ionomycin-induced NF-kB reporter in 697 B cells; 697 B-cell NF-kB luciferase reporter, 16 h; inhibition, % at 4 µM; hit rate 0.33% among 330,000; AID 435022; in the data active = inhibition above about 35%
Gli-Sufu antag = antagonists of Gli-Sufu signaling | Sufu-KO-LIGHT fibroblasts, Gli luciferase reporter luminescence | inhibition, % at 5 µM | hit rate 0.74% among 340,000 | AID 588413;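 active = inhibition above about 55%, limit read from the data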;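 note: 0% = DMSO-treated cells and 100% = wells with medium but no cells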
TAG inh = triacylglycerol accumulation inhibition; H9c2 cells, Nile Red lipid (TAG) fluorescence; cells loaded with 200 µM oleic acid; inhibition, % at 12.5 µM; hit rate 0.66% among 230,000;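 active = pattern-corrected inhibition of lipid staining of at least 50% with the nuclear-stain viability signal not falling by more than 50%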;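 note: 0% = DMSO wells and 100% = triacsin C control wells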
Jurkat NFkB inh = lowers PMA/ionomycin-induced NF-kB signal in Jurkat cells | PMA/ionomycin-induced NF-kB luciferase reporter, luminescence | inhibition, % at 4 µM | hit rate 0.53% among 330,000; in the data active = inhibition above about 50%
* = called active by the depositor; x = no result shown. In the library only some 2.6% were active in any assay of this set; here they are far more common.

SMILES	H9c2 protect	COUP-TFII inh	697 NFkB inh	Gli-Sufu antag	TAG inh	Jurkat NFkB inh
Cc1ccc(C(=O)Nc2nc(-c3ccccn3)cs2)s1	59*	-29	-83	3	3	0
COc1ccc(NCc2cc3ccccc3[nH]c2=O)cc1	62*	2	-2	-8	-10	-25
Cc1onc(-c2ccccc2Cl)c1C(=O)N/N=C(\N)COc1ccc(Cl)cc1	60*	-1	-8	-9	x	-4
Cc1ccc(C(=O)N2CCC[C@@H]2C(=O)N2CCC[C@H]2C(=O)NCc2ccccc2)cc1	x	3	x	x	x	x
CCOC(=O)c1cc(C#N)c(SCC(N)=O)[nH]c1=O	-1	16	12	7	0	6
O=C(COc1cccc(NC(=O)c2cccc([N+](=O)[O-])c2)c1)c1ccc(F)cc1	78*	-2	8	8	13	7
COC(=O)c1ccc(CSc2ccc3nnc(-c4cccc(F)c4)n3n2)o1	105*	-1	-63	20	7	-10
CC(C)(C)OC(=O)NCc1cc(F)ccc1/C=C/S(=O)(=O)NCc1ccc(F)cc1	x	-3	x	x	x	x
COc1ccc(/C=N/NC(=O)c2cc3c(OC)ccc(OC)c3[nH]2)cc1O	66*	-66	-7	23	x	31
COC(=O)[C@H](CC(C)C)N(Cc1cn(Cc2ccc(C)cc2)nn1)S(=O)(=O)c1ccc(F)cc1Br	x	11	x	x	x	x
C[C@@H](NC(=O)c1nc[nH]c1C(=O)NCC(=O)OCc1ccccc1)c1ccccc1	92*	6	-12	-1	-2	-19
CC(=O)c1ccc(NC(=O)CSc2nnc(Cn3cnc4ccccc43)o2)cc1	2	2	5	0	-2	2
C=CCn1c(CNc2ccccc2)nnc1SCC(=O)N/N=C/c1ccccc1O	63*	24	-10	16	0	6
COc1ccc(-c2cc(-c3nnc(SCC(=O)Nc4ccccc4-c4ccccc4)n3N)[nH]n2)cc1	x	8	x	x	x	x
CCCN1C(=O)c2cc(C(=O)Nc3cccc(C(C)=O)c3)ccc2C1Nc1cccc(C(C)=O)c1 (stereo not drawn)	52*	5	21	-5	13	1
COc1ccc(-n2c(-c3ccc(Br)cc3)nc(=S)c3c2CCCC3)cc1	3	1	-17	7	x	9
c1ccc(CNc2nc(NCC3CC3)nc3cc(-c4ccccc4)sc23)cc1	-21	7	x	x	21	x
C[C@@H]1CC(=O)NN=C1c1ccc(NN=C(C#N)C#N)cc1	x	-8	x	x	x	x
Cc1cc(=O)oc2cc(OCC(=O)N3CCN(C(=O)C4COc5ccccc5O4)CC3)c(Cl)cc12 (stereo not drawn)	58*	6	13	9	x	15
COC(=O)[C@]12C[C@H](CC(=O)NCCCN3CCCC3=O)C(=O)N(Cc3ccccc3)C1=C[C@H](COCc1ccccc1)O[C@@H]2C	x	-2	x	x	x	x
COc1ccc(/C=C2/CCC(CN3CCOCC3)C2=O)cc1 (stereo not drawn)	-20	15	x	12	73*	x
O=C1C=CC(=O)c2c(O)c(N3CCN(CCOCCO)CC3)c(Br)c(O)c21	-14	-6	x	36	101*	x
COc1ccc(Nc2c3c(nc4ccccc24)CCC3)cc1	-15	20	-37	30	x	30
CC(=O)NC(CCc1ccc(Cl)c(Cl)c1)c1cccc(O)c(=O)c1 (stereo not drawn)	61*	9	x	x	-9	x
CC(C)C[C@H]1COc2cccc(N3CCCC3)c2S(=O)(=O)N1C	x	7	x	x	x	x
SMILES	H9c2 protect	COUP-TFII inh	697 NFkB inh	Gli-Sufu antag	TAG inh	Jurkat NFkB inh
O=C1C=CC(=O)N1Cc1ccccc1	-45	61*	3	-1	-2	-6
O=C(Nc1ccc(CN2CCOCC2)cc1)c1ccc(-c2cccc([N+](=O)[O-])c2)o1	62*	1	-4	13	x	1
CCOC(=O)c1c2c3c(cccc3n(C)c1=O)C(=O)c1ccccc1-2	75*	-18	-21	-25	x	-17
COc1ccc(-c2nc3c(c(SCC(=O)Nc4cccc(O)c4)n2)Cc2c(CO)cnc(C)c2O3)cc1	66*	-17	10	35	x	1
C[C@H](CO)N1C[C@H](C)[C@@H](CN(C)C(=O)Nc2ccc3c(c2)OCO3)OCc2cn(nn2)CCCC1=O	x	-6	x	x	x	x
C[C@H](CO)N1C[C@H](C)[C@@H](CN(C)S(=O)(=O)c2ccc(F)cc2)Oc2ccc(NC(=O)Nc3ccc4c(c3)OCO4)cc2C1=O	62*	-10	26	2	7	-3
COC(=O)[C@]12C[C@H](CC(=O)NCCCCc3ccccc3)C(=O)N(Cc3ccco3)C1=C[C@H](C1CCCC1)O[C@@H]2C	x	5	x	x	x	x
CC(C)C[C@H]1COc2cc(Br)ccc2S(=O)(=O)N1Cc1cn(Cc2ccc(C(F)(F)F)cc2)nn1	x	-3	x	x	x	x
CCOC(=O)[C@@]12CN(C(=O)OC(C)(C)C)CC=C1N(Cc1ccc(OC)cc1)C(=O)[C@H]2CC(=O)N1CCSCC1	x	-12	x	x	x	x
COc1cc(CCNc2ccc3nnc(-c4ccccc4)n3n2)cc(OC)c1OC	56*	-20	9	18	15	-21
c1coc(-c2nnc3n2N=C(c2ccc4ccccc4c2)CS3)c1	x	-4	x	x	x	x
CCN(CC)C(=O)CC[C@H]1CC[C@]2(CCCN(C(=O)c3ccc4ccccc4n3)C2)O1	x	-5	x	x	x	x
CCCCNC(=O)NS(=O)(=O)c1ccc(NC(=O)CSc2nnc(-c3ccc(Cl)cc3)n2N)cc1	x	6	x	x	x	x
O=C1c2ccccc2NC(c2ccc(-c3cccc([N+](=O)[O-])c3)o2)N1O (stereo not drawn)	56*	20	-5	-10	8	8
COC(=O)C1CN(Cc2ccccc2)CCS(=O)(=O)N1Cc1ccc(Cl)cc1 (stereo not drawn)	x	3	x	x	x	x
O=c1oc2ccccc2cc1-c1nc(-c2cccs2)cs1	16	-3	2	12	x	-22
O=C1NC(=S)S/C1=C\C=C\c1ccc([N+](=O)[O-])o1	-16	0	x	50	51*	x
CN(C)c1ccc(/C=C/c2ccc3c4ccccc4ccc3[n+]2-c2ccccc2)cc1	-24	85*	x	92*	67*	x
O=S(=O)(c1ccc(S(=O)(=O)N2CCCC2)cc1)N1CCCCCC1	-3	-2	-8	-2	x	0
CCN1C(=O)[C@H]2[C@@H](c3ccc(-c4cccc(Cl)c4)cc3)N[C@@](CC(C)C)(C(=O)OC)[C@H]2C1=O	-5	-21	14	4	29	0
CN1CCN(C(c2cccnc2)c2ccc3cccnc3c2O)CC1 (stereo not drawn)	62*	x	1	6	7	-1
CC(C)CN1C(=O)[C@@]2(CC(=O)N(C)C2c2ccccc2)c2cc(-n3cc(CCCC#N)nn3)ccc21 (stereo partly drawn)	x	-4	x	x	x	x
Cc1ccc(C=Nc2ccccc2C(N)=O)cc1	14	-29	-82	-10	x	7

Bioassay records (PubChem BioAssay)
